Laboratory results published in PubChem BioAssay AID651956 (Broad Institute, 2012).
Potency and affinity values are given separately. Inconclusive results are not listed.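 Rule for the calls: active = in every test run, a fitted half-maximal concentration for signal decrease at or below twice the highest tested concentration; inconclusive = runs disagree, flat 30 to 70% decrease, or poor fit; inactive = the rest.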

assay: miR-122 activators in hepatoma reporter cells, dose response, cell-based, Huh7 psiCHECK-miR122, Renilla luciferase, cherry-picked (AID 651956); details: 48 h; series mostly up to 35 µM; activity change, negative = signal decrease: at the top concentration;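 note: Renilla luciferase from a miR-122 sensor reporter so lower signal means miR-122 activation; 0% = median neutral control wells and -100% = median positive control wells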

Activity change, negative = signal decrease, inactive:
C[C@H](CO)N1C[C@H](C)[C@@H](CN(C)CC2CCCCC2)OCCCC[C@H](C)Oc2ccc(NC(=O)Nc3cccc4ccccc34)cc2C1=O -9.91%, CCC(=O)N1[C@H](CO)[C@H]2c3ccccc3N(C(=O)CC(F)(F)F)C[C@H]21 -34.8%, CNC[C@H]1Oc2cc(C#CC3CCCCC3)ccc2S(=O)(=O)N([C@H](C)CO)C[C@@H]1C -132%, C/C=C/c1ccc([C@@H]2[C@H](CO)N[C@H]2CN(CC)C(=O)CN2CCOCC2)cc1 -20.8%, CCN(C[C@H]1[C@H](c2ccccc2)[C@H](CO)N1C(=O)COC)S(C)(=O)=O -18.1%, CCCNC(=O)C[C@@H]1CC[C@H]2[C@@H](COc3ccc(NC(=O)c4ccc(C(F)(F)F)cc4)cc3C(=O)N2C)O1 -37%, CCCNC(=O)N1C[C@@H]2[C@H](c3ccccc31)[C@H](CO)N2C(=O)C1CCOCC1 -8.33%, O=C(Nc1ccccc1)N1C[C@@H]2[C@H](c3ccccc31)[C@H](CO)N2Cc1cocn1 -18.3%, CCCNC(=O)C[C@H]1CC[C@@H]2[C@H](COc3ccc(NC(=O)c4cccs4)cc3C(=O)N2C)O1 115%, CSc1cccc(NS(=O)(=O)c2ccccc2)c1 535%, CC#CCCCC(=O)Nc1ccccc1C(=O)O -9.61%, CCCNC(=O)C[C@@H]1CC[C@@H]2[C@H](COc3ccc(NC(=O)c4cc(F)cc(F)c4)cc3C(=O)N2C)O1 54.3%, COC(=O)c1nn(-c2ccccc2)c(Sc2ccc(Cl)cc2)c1/C=N/O 94.2%, CCCC(=O)Nc1ccc2c(c1)C(=O)N(C)[C@H]1CC[C@@H](CC(=O)NCCN3CCCCC3)O[C@H]1CO2 138%, COc1ccc2[nH]c(=O)c(COC(=O)c3ccco3)cc2c1 71.3%, Cn1c(-c2ccc(N)cc2)nc2ccccc21 38.5%, CNC(=O)C[C@H]1CC[C@@H]2[C@H](COc3ccc(NC(=O)c4ccccc4OC)cc3C(=O)N2C)O1 106%, COCC(=O)N1[C@H](CO)[C@@H](c2ccccc2)[C@H]1CNC(=O)c1ccccn1 15.5%, COc1ccc(CN2CCN(Cc3cccn3-c3ncccn3)CC2CCO)c(C)c1C (stereo not drawn) -44.7%, Cc1ccc(C2CC(C(F)(F)F)n3nc(C(=O)NCc4ccco4)cc3N2)cc1 (stereo not drawn) -13.8%, COc1ccc(NC(=O)COC(=O)CCCc2c[nH]c3ccccc23)cc1 -11.8%, CCN(C[C@H]1N[C@H](CO)[C@H]1c1ccc(C2=CCCC2)cc1)C(=O)c1cccnc1 60.6%, COCC(=O)N1[C@H](CO)[C@@H](c2ccccc2)[C@H]1CN(C)C(=O)c1ccncc1 -29.2%, CCCNC(=O)C[C@@H]1CC[C@@H]2[C@@H](COc3ccc(NC(=O)c4ccc(C(F)(F)F)cc4)cc3C(=O)N2C)O1 -48.5%, O=C(Nc1ccccc1F)N1[C@H](CO)[C@@H]2c3ccccc3NC[C@@H]21 -4.24%, COCC(=O)NC[C@H]1N[C@H](CO)[C@H]1c1ccc(C2=CCCC2)cc1 -37.9%, CCNC(=O)C[C@@H]1CC[C@H]2[C@@H](COc3ccc(NC(=O)Nc4ccc(F)cc4)cc3C(=O)N2C)O1 309%, COCC(=O)Nc1ccc2c(c1)C(=O)N(C)[C@H]1CC[C@@H](CC(=O)NC3CCCC3)O[C@H]1CO2 68.8%, CCC(=O)Nc1ccc2c(c1)C(=O)N(C)[C@@H]1CC[C@H](CC(=O)Nc3cccc(OC)c3)O[C@@H]1CO2 -15.5%, CN1C(=O)c2cc(NC(=O)c3ccc4c(c3)OCO4)ccc2OC[C@H]2O[C@H](CC(=O)O)CC[C@@H]21 90%, Cc1ccc(NCC(=O)c2ccccc2)cc1Cl 215%, Cc1ccc(C(=O)n2nc(-c3ccccc3)nc2NCc2ccco2)cc1 64.8%, CCCN(C[C@@H]1N[C@@H](CO)[C@H]1c1ccc(-c2cccnc2)cc1)C(C)=O -34.4%, CCn1nnnc1SCC(=O)Nc1nnc(C(C)C)s1 82.1%, CN1C(=O)c2cc(NC(=O)Nc3ccc(Cl)cc3)ccc2OC[C@@H]2O[C@@H](CC(=O)NCCN3CCCCC3)CC[C@H]21 -3.03%, CC(C)c1ccc(CNC(=O)CSCC(=O)Nc2ccc3ccccc3c2)cc1 -18.8%, CCCNC(=O)C[C@@H]1CC[C@@H]2[C@@H](COc3ccc(NS(=O)(=O)c4ccccc4C)cc3C(=O)N2C)O1 35.3%, COc1ccc(-c2c(C(C)=O)c(C)nc3sc4c(c23)NC(c2ccccc2)NC4=O)cc1 (stereo not drawn) -2.67%
